Source: the supplement of paper PMC3334620
Over roughly 33,000 sequences, “E-score (-0.5 to 0.5)” has its median near -0.053; the highest 2% begin near 0.37. This excerpt belongs to a sample that is enriched for the highest values.

molecular target: Hap1 (UniProt P0CE41); test: PBM E-score (8-mer binding enrichment) (E-score (-0.5 to 0.5)); higher = stronger / more preferred TF binding; conditions: protein concentration: 200 nM; construct: GST-DNA-binding domain
Description: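 Universal 'all 10-mer' protein binding microarrays (Agilent AMADID 015681) probed with GST-tagged S. cerevisiae TFs (full-length or DBD) made by in vitro transcription/translation (PURExpress), about 100-200 nM. Bound TF was detected with fluorescent anti-GST. Each ungapped 8-mer (which stands for itself and its reverse complement) is scored by the PBM enrichment score (E-score), a modified Wilcoxon-Mann-Whitney statistic from -0.5 to +0.5, computed with the Universal PBM Analysis Suite. Scale: above 0.35 generally sequence-specific binding.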

Sequence of UniProt P0CE41 (P0CE41 whole entry, the tested form may be a part): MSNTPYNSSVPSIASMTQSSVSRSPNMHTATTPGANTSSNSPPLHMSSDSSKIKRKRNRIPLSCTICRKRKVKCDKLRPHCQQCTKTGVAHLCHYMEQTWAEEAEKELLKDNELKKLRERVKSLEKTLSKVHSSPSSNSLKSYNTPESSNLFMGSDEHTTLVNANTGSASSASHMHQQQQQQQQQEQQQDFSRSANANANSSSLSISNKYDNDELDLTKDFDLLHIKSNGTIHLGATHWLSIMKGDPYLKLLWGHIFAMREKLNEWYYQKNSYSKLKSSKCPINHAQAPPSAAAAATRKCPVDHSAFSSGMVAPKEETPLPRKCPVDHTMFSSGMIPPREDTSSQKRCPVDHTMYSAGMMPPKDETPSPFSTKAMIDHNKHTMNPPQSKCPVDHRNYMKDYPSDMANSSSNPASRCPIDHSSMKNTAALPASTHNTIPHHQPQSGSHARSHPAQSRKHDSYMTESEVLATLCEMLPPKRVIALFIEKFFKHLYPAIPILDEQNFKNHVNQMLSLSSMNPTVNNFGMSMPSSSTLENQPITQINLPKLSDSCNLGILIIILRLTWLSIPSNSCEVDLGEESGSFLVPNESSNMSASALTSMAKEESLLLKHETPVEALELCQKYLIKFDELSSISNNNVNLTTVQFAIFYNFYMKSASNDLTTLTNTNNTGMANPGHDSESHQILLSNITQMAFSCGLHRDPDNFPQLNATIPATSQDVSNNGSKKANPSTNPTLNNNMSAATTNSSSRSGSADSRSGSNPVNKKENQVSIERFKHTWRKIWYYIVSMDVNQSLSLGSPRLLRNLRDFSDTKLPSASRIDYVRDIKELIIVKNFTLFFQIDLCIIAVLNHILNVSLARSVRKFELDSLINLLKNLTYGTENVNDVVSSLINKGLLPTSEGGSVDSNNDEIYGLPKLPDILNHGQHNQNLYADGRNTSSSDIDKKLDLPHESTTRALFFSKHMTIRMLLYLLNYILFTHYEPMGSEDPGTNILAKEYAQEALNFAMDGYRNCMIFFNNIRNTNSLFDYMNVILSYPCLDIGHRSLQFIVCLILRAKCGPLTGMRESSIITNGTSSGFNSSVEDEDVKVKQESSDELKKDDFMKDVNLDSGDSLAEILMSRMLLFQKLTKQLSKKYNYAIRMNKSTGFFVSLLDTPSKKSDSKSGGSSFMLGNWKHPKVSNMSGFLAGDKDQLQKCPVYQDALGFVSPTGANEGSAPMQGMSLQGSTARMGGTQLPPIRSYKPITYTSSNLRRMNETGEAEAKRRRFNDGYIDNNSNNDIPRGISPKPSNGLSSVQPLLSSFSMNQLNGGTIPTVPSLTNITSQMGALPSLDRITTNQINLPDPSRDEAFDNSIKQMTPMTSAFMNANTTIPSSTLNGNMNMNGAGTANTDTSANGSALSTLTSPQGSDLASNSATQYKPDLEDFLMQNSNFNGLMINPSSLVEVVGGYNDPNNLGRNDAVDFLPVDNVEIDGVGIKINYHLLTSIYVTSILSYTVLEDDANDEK

Sequence | PBM E-score
ACAGGCTG | -0.256
GTTTCGAA | -0.219
AAGGCCCG | 0.196
ACTCGGAG | 0.305
ATCAGTGC | -0.212
CAGCTACA | -0.156
CGGCAATC | 0.284
CGCCGTCC | 0.0969
AAGCCGGA | 0.413
GGGTGGAC | 0.132
AACTCCAA | -0.0924
ATAGCCAG | -0.293
TGCCGACA | 0.223
AGGCCACC | -0.0824
CCGTCCTA | -0.104
CCCGGTAA | 0.387
CAGGTATG | -0.00123
GGCTCCGA | 0.221
CCGATGTC | 0.295
CCGGTAAA | 0.456
CGCTACTA | 0.163
GTCTCGGA | 0.358
GAAGGCAA | -0.137
AATCCCGT | 0.372
ACGCAGAA | -0.0372

Sequence | PBM E-score
CGGGAATA | 0.458
CGCCGAGC | 0.364
AGAAATAA | 0.0188
AATCCGTC | 0.232
GGCCGGAC | 0.398
CCCCGACC | 0.238
ACCTCGTA | -0.0139
ACCGGGGG | 0.379
AATTCCGG | 0.451
ATCGGGTC | 0.343
CTGATTTC | -0.0451
CCGTCGGA | 0.335
AAGTCGGG | 0.153
AAATCCTG | -0.118
CGGAGTAC | 0.254
ACGAAAAC | 0.124
ACCCAACG | -0.0503
GCGGAGAC | 0.348
TCTGCGAA | -0.214
CGGCGGAC | 0.38
AGCGGAGG | 0.158
ACATTGGA | -0.0771
AACCAAGT | -0.152
CTCGGGAC | 0.263
AATCGGAA | 0.364

Sequence | PBM E-score
CTATCGTA | -0.17
CACCGGCC | 0.313
CGGGCCGA | 0.379
GAGCCGGC | 0.339
CCGCGGAC | 0.383
CCCGGTAC | 0.296
CCCGGGCA | 0.376
CGGACGAG | 0.387
AGGACGAG | -0.282
ATTCCCCG | 0.286
GCGTCACC | -0.0889
CAGTTCGA | -0.156
AATGTCCG | 0.443
ACCGGATG | 0.329
CGGACCCG | 0.387
CCTGGAGC | -0.197
AACGGAGT | 0.373
TGCGGACA | 0.22
AGCCTCCA | -0.219
GCCCCCGA | 0.2
AAGTCTGA | -0.412
ACGGCTGG | 0.00715
GGGGCTCA | -0.167
AGTCCGAA | 0.416
CGCCCGCA | 0.189

Sequence | PBM E-score
CGCCGTAA | 0.283
AAGTGCAC | -0.0983
AATCGCCC | 0.0407
ACGTCCTG | -0.211
CACCGATG | 0.196
ACCCGGAG | 0.423
ACGCCAAA | -0.08
ATAGAGGA | -0.186
AACAAATC | -0.00416
CTTCTGAC | -0.224
GCCGATAC | 0.417
CCGACGGA | 0.386
AATCGGGA | 0.159
ATGCCGGC | 0.287
CGACGGAG | 0.287
CGACCGAG | 0.371
CCCGAAGA | 0.284
TAAAGGCA | -0.0704
AAACCCGC | 0.335
AAGCGGAG | -0.0297
GGGTCCCA | -0.0688
ACCCGGTA | 0.376
AATCTCCC | 0.00843
CTCTCGAA | -0.332
CAAAGAGC | -0.176

Sequence | PBM E-score
GCCTCGGA | 0.331
GCAGGCTA | -0.169
AGGGCCTA | 0.0252
CGGCGCAC | 0.259
TACTCGGA | 0.312
AGTTACTA | -0.128
ACTCGGAC | 0.385
AAAGCCGT | 0.322
ACCTCCGA | 0.391
TAATCGGA | 0.317
ATAGCCCG | 0.173
GGCGCCGA | 0.313
GCCGGGCC | 0.221
TGCGAGAA | -0.143
CCTCGGAC | 0.39
ATTCCAAG | -0.177
CGCCGGCG | 0.422
GATCGAAA | 0.121
TCCGATCA | 0.221
ATAACCGC | 0.157
GAACTGTA | -0.00641
GCCGCCGA | 0.26
ACGGCCAA | 0.166
AGGGGATA | -0.167
CAAGCCGG | 0.292

Sequence | PBM E-score
AAACCCGT | 0.361
AGCGATAA | 0.284
CCTCTTCC | -0.0207
GATCCGGA | 0.395
AGTTTGTC | -0.117
AGGGCTTA | -0.203
CTCGGAGA | 0.407
CGGGTATA | 0.435
GAACCGGA | 0.382
GTCGATAA | -0.0382
CTCGTAGC | -0.117
ACGATACG | -0.263
ACAGTGGA | -0.0195
CGGACGGA | 0.397
CTATCGAG | -0.0625
CCTCTAAG | -0.337
GCTTGGGA | -0.149
CGGTGAGC | 0.0638
AAACTACG | 0.118
CGGCTCTC | 0.0925
CCTCCGAA | 0.334
AAGCGTAC | -0.292
CCGCACCC | 0.209
CCCGCAAC | 0.277
AGTAGCAG | -0.173

Sequence | PBM E-score
CGGCGATA | 0.472
AAGCTCCG | 0.411
AATTTACC | 0.0607
GCTCGGCC | 0.375
AAGCCCGC | 0.337
GCGGACCA | 0.31
CGGAGGTA | 0.443
CCACCGAG | 0.14
ATTTCGGG | 0.29
GGGGACCC | -0.043
ACGGAAAA | 0.317
CTCCGCAG | 0.216
AGCTCCCG | 0.0669
ATGCACAT | -0.225
CGCCGAAG | 0.359
TATCAGCA | 0.0209
CGTGTTTA | 0.038
CCCAGCCC | -0.174
ACCTGCCG | -0.0501
CCCGGCCG | 0.405
CCCGGCCA | 0.291
ATTGTCCA | -0.128
AATAGATA | -0.00886
AGTTCTTA | 0.0534
CATTCCGA | 0.294

Sequence | PBM E-score
AGCATATG | -0.278
CCTCCGAC | 0.28
CATTGAAA | -0.0176
CTGGTCAC | -0.325
ACTATCAA | 0.0295
GCGATAGC | 0.00865
ATCTATCG | 0.268
ACGGACGA | 0.359
GAAACAGC | 0.0614
ACCGATGA | 0.223
TTCCGGAA | 0.466
GAGGCACA | -0.112
GCCAGAGA | -0.227
AAGCCGAG | 0.372
ATTCGCCG | 0.295
GTGCGGAA | 0.159
GACCGAAC | 0.347
TCGGTAAA | 0.249
TCGGAGAA | 0.405
AACGGAAA | 0.385
AGATCGGA | 0.376
ATTCCGCG | 0.285
CAATCTGA | -0.151
TCAGCAAA | -0.157
GTACCGAA | 0.0413

Sequence | PBM E-score
ACCCGGAC | 0.372
TCCTCCGA | 0.308
CAAGTCCG | 0.39
CACGCCGA | 0.169
CGGAGTTC | 0.394
ATCCGACC | 0.307
GGTACCAA | 0.0294
TACGGACA | 0.291
CATAGGCG | -0.196
AGCTCCGA | 0.411
ATCCGACG | 0.333
GCTCCGGA | 0.444
CGGACCAG | 0.304
CTCCGGCC | 0.358
ATTTTCGG | 0.396
CGGATCCA | 0.318
CCGGCCGA | 0.453
GGGTTATA | 0.0789
AATGTCCA | -0.104
ACTTCGGC | 0.377
AGTAGTAC | 0.105
AACTCCCG | 0.333
CGACGTAG | -0.0488
AGAATTAC | 0.0991
TGGTACAA | -0.376

Sequence | PBM E-score
TCTATGAA | -0.115
AGTTCCGC | 0.278
CCTTCAAG | -0.253
ACGCCCCG | 0.193
CCGATAGC | 0.372
TATCGGAA | 0.409
CCTCGGAA | 0.314
ACCATAGT | -0.0861
CGGTTATA | 0.371
GGGGAATA | 0.107
CGAGCAAG | -0.182
CATTTCCC | 0.162
ACCGGAGT | 0.4
GATCGGAC | 0.413
AAATCCGG | 0.475
CCCGGACC | 0.361
CTACGGAG | 0.32
CCCTAGCC | -0.138
CAAATTGA | -0.173
ACGCCCAA | -0.133
CTCGAAGA | -0.152
ACTTTATG | -0.17
CCCGAAAG | 0.298
ACCGACGT | 0.185
CACCTGTA | -0.173

Sequence | PBM E-score
GCACGATA | 0.0171
CACCGAGC | 0.297
ACCCTGGC | -0.146
CCGGACCG | 0.431
GACTCGGC | 0.186
AGAGGAAT | -0.205
AAAGCCGG | 0.439
AAAACCGA | 0.396
CCGACGAG | 0.259
AAAGGCGC | -0.0167
ATCGGAGA | 0.415
CGTCCGAC | 0.302
AGTGAAAA | 0.0463
CATCGCCC | 0.128
AGACACGG | 0.0548
AGAGGGCA | -0.162
AGAGTTAA | -0.105
GCATTAGA | -0.112
AGGTCGCA | 0.101
ACGGGTTA | 0.0135
CATTCAGA | -0.141
ATATCGGC | 0.455
CGGATTTA | 0.489
GACGGGGC | 0.0768
AAGAAACA | 0.00593

Sequence | PBM E-score
ATTCGGGG | 0.393
ATCGGAAC | 0.318
TGGTTTAA | -0.161
AATCCGGG | 0.409
GGCATAAA | 0.102
GGGCACCA | -0.0557
CTCACCGA | 0.157
ATCAACAC | -0.154
AAGCCGAA | 0.334
TCTCCGAA | 0.429
AGTCCGCA | 0.293
AGGCCCGA | 0.279
GGTCTGCA | 0.0455
AAAGCCCT | -0.0264
ATCCGAAT | 0.403
GACGGACC | 0.285
TTAGAAAA | -0.0981
GCCCTGAA | 0.0376
TCTTGTCA | -0.139
GCCCGACA | 0.255
ATTCCGGG | 0.374
ATCCCCGC | 0.371
CCGGAGTC | 0.356
GTCCGGAA | 0.416
TCGGCCCA | 0.304

Sequence | PBM E-score
CCCGCCGA | 0.323
ATCCGAAC | 0.355
ATGGAAAC | -0.0981
GCCCGGGA | 0.316
ATACCTTA | -0.0965
CCTTCGGA | 0.364
AAAAGCCG | 0.414
CTAAATCA | -0.138
GGGATACC | 0.196
ATTCCGCA | 0.196
CTCGGATA | 0.371
ACCGAAAA | 0.26
TATCCGGA | 0.428
GTCCGAAC | 0.426
AACCGGAT | 0.286
GGTGTGGA | -0.00568
CCGAGAAA | 0.4
AAAGTCCG | 0.446
CCAGGCCC | -0.0511
CCGGCCTA | 0.288
GCCGAAAC | 0.38
CTCCTGGA | -0.254
GTGGCGGA | 0.136
ACCCCCGA | 0.371
ACATTCCC | 0.0549

Sequence | PBM E-score
GACCGAAA | 0.385
ACCGAGCA | 0.359
GATCCGTA | 0.225
AACGGACT | 0.337
GCCTGAAC | -0.0686
AATAGATG | -0.118
AGTGGACG | 0.0359
GACCCGTC | 0.0739
AAATACGA | -0.0883
ATCACGGA | 0.352
GTGAGCAC | -0.232
AGGTTCAA | -0.0501
CATCCCGA | 0.176
CCACCGGA | 0.432
ATGGGTCA | -0.27
TTCGTAAA | -0.199
AATTCCAT | 0.0073
GAACACGA | -0.0354
CGCGGATA | 0.309
